Activity calls are given as the source filed them.
Legend:
[1] = E. coli DRC41 culture turbidity changes, primary screen, E. coli filamentation inducer project, strain DRC41, OD650, 48 h (AID 1152);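 further: E. coli MC1000 strain DRC41 lacking acrAB efflux pump and sulA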; details: E. coli DRC41 (acrAB sulA), higher = more signal, called active from +8 up or from −8 down
[2] = small-molecule binders of probe aLefty1, primary screen, biochemical, small-molecule microarray, 635/667 nm fluorescence (AID 1153); details: higher = more signal;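 further: score merges spot fluorescence with signal-to-noise ratio from the scanned slide images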
[3] = PSAC antagonists in infected red cells, primary screen, cell-based, P. falciparum Indochina, OD700, 1 h (AID 1154); details: P. falciparum Indochina infected RBC osmotic lysis, higher = more signal, called active from +8 up or from −8 down
[4] = PSAC antagonists in infected red cells, primary screen, cell-based, P. falciparum Indochina, OD700, 2 h (AID 1155);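 further: lysis reports solute entry through the parasite surface anion channel PSAC; channel blockers reduce lysis of infected cells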; details: P. falciparum Indochina infected erythrocytes, osmotic lysis OD700; higher = more signal, called active from +8 up or from −8 down
[5] = osmotic lysis modulators in infected erythrocytes, primary screen, PSAC antagonist project, cell-based, P. falciparum Indochina, OD700, 3 h (AID 1156); details: higher = more signal, called active from +8 up or from −8 down
[6] = PSAC antagonists in infected red cells, primary screen, cell-based, P. falciparum Indochina, OD700, 18 h (AID 1157); details: P. falciparum Indochina infected erythrocytes, osmotic lysis OD700, 18 h; higher = more signal, called active from +8 up or from −8 down
[7] = modulators of S6 phosphorylation in cells, primary screen, cell-based, A549, cytoblot, luminescence, serum-stimulated (AID 1158); details: A549 phospho-S6 cytoblot, 5 h, higher = more signal;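 further: serum-stimulated A549 lung adenocarcinoma cells; signal is phosphorylated S6 detected by cytoblot immunostaining with HRP secondary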
[8] = target: NADPH oxidase 2 (Homo sapiens) (UniProt P04839); experiment: NOX2-dependent H2O2 signal modulators, primary screen, NOX inhibitor project, cell-based, HEK293-NOX2, PMA-stimulated, Amplex Red fluorescence (AID 1159); details: 45 min, higher = more signal, called active from +8 up or from −8 down; further: test concentration not given here
Chain of NADPH oxidase 2 (Homo sapiens) (P04839 whole entry, looked up): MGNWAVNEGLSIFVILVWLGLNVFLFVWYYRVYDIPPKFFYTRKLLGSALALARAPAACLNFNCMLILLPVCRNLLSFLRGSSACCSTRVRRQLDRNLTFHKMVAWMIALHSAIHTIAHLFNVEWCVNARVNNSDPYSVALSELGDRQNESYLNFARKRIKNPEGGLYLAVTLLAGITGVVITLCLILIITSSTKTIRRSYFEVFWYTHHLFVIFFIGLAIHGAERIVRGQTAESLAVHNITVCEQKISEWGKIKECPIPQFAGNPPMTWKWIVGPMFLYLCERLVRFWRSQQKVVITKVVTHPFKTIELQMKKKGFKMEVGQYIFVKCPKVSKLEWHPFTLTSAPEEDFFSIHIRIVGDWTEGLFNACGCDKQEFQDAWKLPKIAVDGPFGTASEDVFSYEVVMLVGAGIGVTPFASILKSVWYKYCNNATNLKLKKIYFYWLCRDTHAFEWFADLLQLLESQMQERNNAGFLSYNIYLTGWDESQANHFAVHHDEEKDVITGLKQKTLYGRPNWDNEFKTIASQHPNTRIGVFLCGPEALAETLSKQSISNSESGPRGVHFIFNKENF

[9] = target: NADPH oxidase 4 (Homo sapiens) (UniProt Q9NPH5); experiment: NOX4-dependent H2O2 signal modulators, primary screen, NOX inhibitor project, cell-based, HEK293-NOX4, tetracycline-induced, Amplex Red fluorescence (AID 1160); details: 45 min, higher = more signal, called active from +8 up or from −8 down
Chain of NADPH oxidase 4 (Homo sapiens) (Q9NPH5 whole entry, looked up): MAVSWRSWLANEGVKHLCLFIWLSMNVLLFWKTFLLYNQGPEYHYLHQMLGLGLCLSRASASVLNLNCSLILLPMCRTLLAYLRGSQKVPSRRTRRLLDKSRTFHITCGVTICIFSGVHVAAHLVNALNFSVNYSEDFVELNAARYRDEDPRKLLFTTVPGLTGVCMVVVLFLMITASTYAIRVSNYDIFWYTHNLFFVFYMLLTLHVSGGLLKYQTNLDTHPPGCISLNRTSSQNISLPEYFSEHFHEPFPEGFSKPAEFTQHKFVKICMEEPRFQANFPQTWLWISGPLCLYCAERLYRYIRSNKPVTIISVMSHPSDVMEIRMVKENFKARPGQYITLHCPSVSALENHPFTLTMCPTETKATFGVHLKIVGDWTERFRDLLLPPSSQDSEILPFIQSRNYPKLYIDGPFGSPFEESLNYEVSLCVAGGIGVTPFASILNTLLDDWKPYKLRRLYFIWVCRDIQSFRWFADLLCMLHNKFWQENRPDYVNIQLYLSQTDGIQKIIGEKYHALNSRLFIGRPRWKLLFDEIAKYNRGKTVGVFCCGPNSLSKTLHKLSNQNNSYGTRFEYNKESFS

[10] = target: NADPH oxidase 5 (Homo sapiens) (UniProt Q96PH1); experiment: NOX5-dependent H2O2 signal modulators, primary screen, NOX inhibitor project, cell-based, HEK293-NOX5, Amplex Red fluorescence (AID 1161); details: HEK293-NOX5, ionomycin, 45 min, higher = more signal
Chain of NADPH oxidase 5 (Homo sapiens) (Q96PH1 whole entry, looked up): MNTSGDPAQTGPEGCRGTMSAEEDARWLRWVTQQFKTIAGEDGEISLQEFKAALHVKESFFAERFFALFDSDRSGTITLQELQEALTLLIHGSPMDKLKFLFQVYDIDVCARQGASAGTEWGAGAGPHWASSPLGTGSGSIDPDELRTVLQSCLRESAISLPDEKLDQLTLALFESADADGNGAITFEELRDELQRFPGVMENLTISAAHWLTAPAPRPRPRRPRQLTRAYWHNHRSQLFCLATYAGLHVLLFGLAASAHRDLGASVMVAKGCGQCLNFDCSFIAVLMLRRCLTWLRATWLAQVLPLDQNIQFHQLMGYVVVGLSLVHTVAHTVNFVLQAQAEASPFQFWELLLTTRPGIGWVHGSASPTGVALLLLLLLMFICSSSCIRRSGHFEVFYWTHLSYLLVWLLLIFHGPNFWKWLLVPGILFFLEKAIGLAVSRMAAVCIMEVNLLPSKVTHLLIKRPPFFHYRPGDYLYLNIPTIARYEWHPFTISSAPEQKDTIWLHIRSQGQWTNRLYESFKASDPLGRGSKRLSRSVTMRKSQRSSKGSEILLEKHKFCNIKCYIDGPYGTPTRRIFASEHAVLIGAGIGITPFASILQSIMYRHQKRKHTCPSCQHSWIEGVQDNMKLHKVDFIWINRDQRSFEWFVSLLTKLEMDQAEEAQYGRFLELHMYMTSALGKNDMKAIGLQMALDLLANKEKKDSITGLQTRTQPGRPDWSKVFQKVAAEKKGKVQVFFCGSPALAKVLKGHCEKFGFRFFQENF

[11] = A549 cell viability effects, profiling panel, calcein-AM fluorescence, 48 h, basal (AID 1162); details: higher = more signal; further: test concentration not given here
[12] = adipocyte viability effects, profiling panel, cell-based, 3T3-L1 adipocytes, calcein-AM fluorescence, 48 h, basal (AID 1163); details: 3T3-L1 adipocytes viability, higher = more signal; further: test concentration not given here
[13] = HepG2 cell viability effects, profiling panel, calcein-AM fluorescence, 48 h, basal (AID 1164); details: higher = more signal; further: test concentration not given here
[14] = MM1S cell viability effects, profiling panel, calcein-AM fluorescence, 48 h, basal (AID 1165); details: higher = more signal;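 further: viability of MM1S multiple myeloma cells under basal unstimulated conditions; test concentration not given here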
[15] = basal RPMI8226 viability, no added stimulus, profiling panel, cell-based, calcein-AM fluorescence, 48 h, PK04 Diversity Set (AID 1166); details: RPMI8226 myeloma viability, higher = more signal;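 further: cells grown under basal conditions without added stimulus; test concentration not given here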
[16] = basal HepG2 mitochondrial membrane potential changes, profiling panel, cell-based, JC-1 fluorescence, 24 h, 100 nL compound (AID 1167); details: higher = more signal; further: test concentration not given here
[17] = basal 3T3-L1 adipocyte mitochondrial potential changes, profiling panel, cell-based, JC-1 fluorescence, 3T3-L1 adipocytes, 24 h, 100 nL compound (AID 1168); details: JC-1 mitochondrial fluorescence, higher = more signal, called active from +8 up or from −8 down; further: test concentration not given here
[18] = basal RPMI8226 mitochondrial membrane potential changes, profiling panel, cell-based, JC-1 fluorescence, 24 h, 100 nL compound (AID 1169); details: RPMI8226 myeloma, JC-1 mitochondrial potential fluorescence, higher = more signal; further: test concentration not given here
[19] = basal MM1S mitochondrial membrane potential changes, profiling panel, cell-based, JC-1 fluorescence, 24 h, 100 nL compound (AID 1170); details: higher = more signal; further: test concentration not given here
[20] = A549 lung cancer cell viability effects, profiling panel, resazurin fluorescence, 24 h, PK04 Diversity Set (AID 1171); details: higher = more signal, called active from +8 up or from −8 down; further: test concentration not given here

CO[C@H]1O[C@H](CO)[C@@H](OC(=O)Nc2ccc3c(c2)OCO3)[C@@H]2OC(=O)[C@@H](Cc3ccccc3)C/C=C/C[C@H](Cc3ccccc3)C(=O)O[C@@H]12
z-score [1]: 0.239 (inactive) | composite z-score [2]: 0.12 | z-score [3]: 2.93 (inactive) | z-score [4]: 0.825 (inactive) | z-score [5]: 0.0814 (inactive) | z-score [6]: 1.09 (inactive) | z-score [7]: 0.401 | z-score [8]: -0.895 (inactive) | z-score [9]: -0.162 (inactive) | z-score [10]: -1.47 | z-score [11]: 1.9 | z-score [12]: -2.78 | z-score [13]: 0.843 | z-score [14]: -0.69 | z-score [15]: -0.197 | z-score [16]: 0.186 | z-score [17]: 0.912 (inactive) | z-score [18]: -0.469 | z-score [19]: -0.897 | z-score [20]: -1.64 (inactive)

CC(C)(C)OC(=O)CC[C@]1(C(=O)N2CCOCC2)N=C(c2ccc(OCCCO)cc2)O[C@H]1c1ccccc1CN=[N+]=[N-]
z-score [1]: -0.47 (inactive) | composite z-score [2]: 0.705 | z-score [3]: 13.9 (active) | z-score [4]: 1.71 (inactive) | z-score [5]: 1.05 (inactive) | z-score [6]: 0.421 (inactive) | z-score [7]: 0.705 | z-score [8]: -1.34 (inactive) | z-score [9]: 0.181 (inactive) | z-score [10]: -0.476 | z-score [11]: -0.385 | z-score [12]: 0.0723 | z-score [13]: 0.209 | z-score [14]: -0.411 | z-score [15]: -0.563 | z-score [16]: 0.432 | z-score [17]: -0.0219 (inactive) | z-score [18]: -0.166 | z-score [19]: -0.324 | z-score [20]: 0.734 (inactive)

[N-]=[N+]=NCc1ccccc1[C@H]1OC(c2ccc(OCCCO)cc2)=N[C@@]1(Cc1ccccc1)C(=O)N1CCOCC1
z-score [1]: -0.686 (inactive) | composite z-score [2]: 0.321 | z-score [3]: 28.8 (active) | z-score [4]: 25.7 (active) | z-score [5]: 2.96 (inactive) | z-score [6]: 2.24 (inactive) | z-score [7]: 0.692 | z-score [8]: -0.0281 (inactive) | z-score [9]: 0.154 (inactive) | z-score [10]: -0.526 | z-score [11]: 0.281 | z-score [12]: 0.491 | z-score [13]: 0.556 | z-score [14]: -1.45 | z-score [15]: -1.11 | z-score [16]: 0.213 | z-score [17]: -1.67 (inactive) | z-score [18]: -0.887 | z-score [19]: 0.35 | z-score [20]: 1.56 (inactive)

CCOC(=O)C1=CCC(c2cc3ccccc3[nH]2)N(S(=O)(=O)c2ccccc2[N+](=O)[O-])C1 (stereo not given)
z-score [1]: -0.485 (inactive) | composite z-score [2]: -0.391 | z-score [3]: 4.73 (inactive) | z-score [4]: 0.822 (inactive) | z-score [5]: -0.217 (inactive) | z-score [6]: 0.631 (inactive) | z-score [7]: -0.146 | z-score [8]: 0.269 (inactive) | z-score [9]: -0.546 (inactive) | z-score [10]: 0.731 | z-score [11]: 0.0857 | z-score [12]: -0.913 | z-score [13]: 0.527 | z-score [14]: 0.277 | z-score [15]: -0.467 | z-score [16]: 1.17 | z-score [17]: -0.433 (inactive) | z-score [18]: -0.366 | z-score [19]: -1.61 | z-score [20]: -0.869 (inactive)

CCOC(=O)C[C@H]1[C@H](OC(=O)c2ccc(C(=O)c3ccccc3)cc2)[C@@H](NC(=O)c2ccc3ccccc3c2)c2cc(OCCCO)ccc2N1C(=O)c1ccc2ccccc2n1
z-score [1]: 1.86 (inactive) | composite z-score [2]: 0.23 | z-score [3]: 6.29 (inactive) | z-score [4]: 1.32 (inactive) | z-score [5]: -0.0906 (inactive) | z-score [6]: 0.728 (inactive) | z-score [7]: 0.154 | z-score [8]: 0.412 (inactive) | z-score [9]: 0.0963 (inactive) | z-score [10]: 1.66 | z-score [11]: 1.54 | z-score [12]: 0.0263 | z-score [13]: 0.664 | z-score [14]: 0.393 | z-score [15]: -0.693 | z-score [16]: 2.63 | z-score [17]: 0.978 (inactive) | z-score [18]: -0.0974 | z-score [19]: 1.75 | z-score [20]: 0.298 (inactive)

COC(=O)C1=CC(CCCO)=CC(C2CC2)N(Cc2cccc(OC(F)(F)F)c2)C=C1C(=O)OC (stereo not given)
z-score [1]: -1.16 (inactive) | composite z-score [2]: 0.193 | z-score [3]: 3.22 (inactive) | z-score [4]: 0.455 (inactive) | z-score [5]: -0.623 (inactive) | z-score [6]: 0.526 (inactive) | z-score [7]: 0.204 | z-score [8]: -0.179 (inactive) | z-score [9]: -0.34 (inactive) | z-score [10]: 0.973 | z-score [11]: -0.851 | z-score [12]: 0.589 | z-score [13]: 0.525 | z-score [14]: -0.525 | z-score [15]: -0.708 | z-score [16]: 1.18 | z-score [17]: 0.767 (inactive) | z-score [18]: -0.862 | z-score [19]: -0.159 | z-score [20]: 0.644 (inactive)

C=CC[C@@]12N=C(c3ccc(OCCCO)cc3)O[C@@H]1c1ccccc1N(Cc1ccccc1)C2=O
z-score [1]: 1.04 (inactive) | composite z-score [2]: 1.47 | z-score [3]: 31.3 (active) | z-score [4]: 28.1 (active) | z-score [5]: 3.1 (inactive) | z-score [6]: 2.31 (inactive) | z-score [7]: -0.0677 | z-score [8]: -0.812 (inactive) | z-score [9]: -0.091 (inactive) | z-score [10]: -1.59 | z-score [11]: -0.395 | z-score [12]: 0.555 | z-score [13]: -1.48 | z-score [14]: -3.4 | z-score [15]: -4.23 | z-score [16]: 0.394 | z-score [17]: 2.91 (inactive) | z-score [18]: -1.25 | z-score [19]: -0.934 | z-score [20]: -1.1 (inactive)

O=C1C2C=CC(C(O)C(c3ccccc3)c3ccccc3)N(Nc3ccccc3)C2C(=O)N1c1ccccc1 (stereo not given)
z-score [1]: -0.606 (inactive) | composite z-score [2]: 0.591 | z-score [3]: 1.85 (inactive) | z-score [4]: 1.71 (inactive) | z-score [5]: 0.331 (inactive) | z-score [6]: 1.41 (inactive) | z-score [7]: -1.25 | z-score [8]: -1.72 (inactive) | z-score [9]: -4.94 (inactive) | z-score [10]: -2.54 | z-score [11]: 0.758 | z-score [12]: -0.835 | z-score [13]: 1.82 | z-score [14]: 0.032 | z-score [15]: -0.213 | z-score [16]: -0.335 | z-score [17]: -1.64 (inactive) | z-score [18]: -0.305 | z-score [19]: -0.401 | z-score [20]: -0.876 (inactive)

CN(C)CCCC[C@@H]1NC(=O)[C@@H]2C[C@H](C(=O)NCc3ccc(F)cc3)[C@H](c3ccc(O)cc3)N2C1=O
z-score [1]: -0.876 (inactive) | composite z-score [2]: -0.0501 | z-score [3]: 1.98 (inactive) | z-score [4]: 0.947 (inactive) | z-score [5]: -1.62 (inactive) | z-score [6]: 0.35 (inactive) | z-score [7]: 0.359 | z-score [8]: 0.391 (inactive) | z-score [9]: -0.25 (inactive) | z-score [10]: 0.714 | z-score [11]: -0.467 | z-score [12]: -0.904 | z-score [13]: 0.263 | z-score [14]: 0.135 | z-score [15]: -0.0865 | z-score [16]: 0.393 | z-score [17]: -0.0839 (inactive) | z-score [18]: -0.963 | z-score [19]: -0.187 | z-score [20]: -0.454 (inactive)

Source: PubChem BioAssay
